According to PubChem BioAssay (EPA / NIEHS):
Records with an inconclusive call do not appear. Activity calls are given as the source filed them. The calls were made as follows, unless noted: active = hit-call score of the fitted dose curve at least 0.9, where 1 is the maximum; inactive = score below 0.9.

Experiments:
[1] = molecular target: Hypoxia-inducible factor 1-alpha (Homo sapiens) (UniProt Q16665); assay: ATG_HIF1a_CIS: Attagene CIS-FACTORIAL HepG2 Assay for human Hypoxia Inducible Factor 1 (HIF1A) (AID 2282951); settings: HepG2 Attagene cis-factorial HIF1a reporter transcription; actives raise or lower the signal
Procedure, shortened: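 Dosed 24 h, transfected HepG2 cells yielded total RNA whose reporter transcripts were RT-PCR-amplified and sized by capillary electrophoresis using fluorescent labelling; DMSO defined baseline, with gain and loss of signal both fitted.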

[2] = molecular target: Hepatocyte nuclear factor 6 (Homo sapiens) (UniProt Q9UBC0); assay: ATG_HNF6_CIS: Attagene CIS-FACTORIAL HepG2 Assay for human Hepatocyte Nuclear Factor 6 (HNF6) (AID 2282952); settings: HepG2 Attagene cis-factorial HNF6 reporter transcription; actives raise or lower the signal
Procedure, shortened: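 Twenty-four-hour chemical treatment of reporter-transfected HepG2 cells precedes RNA isolation, DNase-treated reverse transcription and PCR of reporter sequences. Labelled fragments are sized by capillary electrophoresis and fitted bidirectionally versus DMSO.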

[3] = molecular target: Heat shock factor protein 1 (Homo sapiens) (UniProt Q00613); assay: ATG_HSE_CIS: Attagene CIS-FACTORIAL HepG2 Assay for human Heat Shock Transcription Factor 1 (HSE) (AID 2282953); settings: HepG2 HSE cis-reporter, Attagene RNA transcription; actives raise or lower the signal
Procedure, shortened: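 Using HepG2 with transfected cis-driven reporter constructs, compound effects on endogenous factor activity are scored as reporter mRNA change at 24 h. Detection: RT-PCR, HpaI digestion, capillary electrophoresis; bidirectional fitting to DMSO.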

[4] = ATG_MRE_CIS: Attagene CIS-FACTORIAL HepG2 Assay for human Metal Responsive Element (MRE) (AID 2282954); settings: HepG2 MRE cis-reporter transcription, Attagene multiplex; actives raise or lower the signal
Procedure, shortened: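 RT-PCR/capillary electrophoresis readout of reporter mRNA, 24 h post-dosing, in HepG2 cells transfected with multiplexed cis-regulated reporter constructs. Gain or loss of signal fitted bidirectionally against DMSO baseline.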

[5] = ATG_PBREM_CIS: Attagene CIS-FACTORIAL HepG2 Assay for human Phenobarbital-responsive Enhancer Module (PBREM) (AID 2282955); settings: HepG2 PBREM cis-reporter, Attagene multiplexed transcription; actives raise or lower the signal
Procedure, shortened: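 Transfected liver-derived HepG2 cells exposed 24 h; PBREM reporter transcript quantified via RT-PCR and capillary electrophoresis, with activity in either direction referenced to DMSO.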

[6] = molecular target: Paired box protein Pax-6 (Homo sapiens) (UniProt P26367); assay: ATG_Pax6_CIS: Attagene CIS-FACTORIAL HepG2 Assay for human Paired Box 6 (PAX6) (AID 2282956); settings: HepG2 CIS-FACTORIAL PAX6 reporter transcription, RNA readout; actives raise or lower the signal
Procedure, shortened: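 Read-out is reporter transcript level, measured by RT-PCR with fluorescent primer extension and capillary electrophoresis after 24 h dosing of transfected HepG2 cells. Activity in either direction fitted relative to DMSO control.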

[7] = ATG_PXRE_CIS: Attagene CIS-FACTORIAL HepG2 Assay for human Pregnane X Receptor Element (PXRE) (AID 2282957); settings: HepG2 Attagene CIS-FACTORIAL PXRE reporter, mRNA; actives raise or lower the signal
Procedure, shortened: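 Bidirectional activity, baselined to DMSO, derived from reporter mRNA fluorescence (RT-PCR plus capillary electrophoresis) in HepG2 cells bearing cis-promoter reporter units, 24 h exposure.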

[8] = ATG_PPRE_CIS: Attagene CIS-FACTORIAL HepG2 Assay for human Peroxisome Proliferator-activated Response Element (PPRE) (AID 2282958); settings: HepG2 PPRE cis-element reporter, Attagene transcription factor profiling; actives raise or lower the signal
Procedure, shortened: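 Measured endpoint: PPRE-controlled reporter mRNA, detected by RT-PCR and capillary electrophoresis fluorescence, from transiently transfected HepG2 cells 24 h after dosing. Curves fitted in both directions using DMSO baseline.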

[9] = ATG_RORE_CIS: Attagene CIS-FACTORIAL HepG2 Assay for human RAR-related Orphan Receptor Element (RORE) (AID 2282959); settings: HepG2 Attagene cis-factorial RORE reporter, mRNA; actives raise or lower the signal
Procedure, shortened: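 Transiently transfected HepG2 reporter cells were treated 24 h. Reporter transcripts were detected by RT-PCR and capillary electrophoresis, with bidirectional fitting against DMSO.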

[10] = ATG_Sox_CIS: Attagene CIS-FACTORIAL HepG2 Assay for human SRY-box transcription factor (SOX) (AID 2282960); settings: HepG2 Attagene cis-factorial SOX reporter, mRNA; actives raise or lower the signal
Procedure, shortened: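 Gain- or loss-of-signal endpoint, fitted bidirectionally with DMSO as negative control. Based on reporter mRNA from transfected HepG2 cells harvested 24 h post-treatment and quantified via RT-PCR and capillary electrophoresis.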

[11] = molecular target: Transcription factor Sp1 (Homo sapiens) (UniProt P08047); assay: ATG_Sp1_CIS: Attagene CIS-FACTORIAL HepG2 Assay for human Specificity Protein 1 (Sp1) (AID 2282961); settings: HepG2 Sp1 cis-reporter transcription, actives raise or lower the signal
Procedure, shortened: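 Endpoint reflects endogenous Sp1 transcriptional activity, not an exogenous fusion protein: HepG2 cells with transfected cis-regulated reporters, 24 h dosing, RT-PCR/capillary electrophoresis mRNA read-out, DMSO-normalised bidirectional fit.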

[12] = ATG_SREBP_CIS: Attagene CIS-FACTORIAL HepG2 Assay for human Sterol Regulatory Element Binding (SREBP) (AID 2282962); settings: HepG2 Attagene cis-factorial SREBP reporter, mRNA; actives raise or lower the signal
Procedure, shortened: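 Endogenous SREBP activity read as cis-element-driven reporter transcript in transiently transfected HepG2, 24 h post-dosing; quantified via RT-PCR plus capillary electrophoresis of fluorescent fragments. Gain or loss of signal fitted relative to DMSO baseline.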

[13] = molecular target: Signal transducer and activator of transcription 3 (Homo sapiens) (UniProt P40763); assay: ATG_STAT3_CIS: Attagene CIS-FACTORIAL HepG2 Assay for human Signal Transducer and Activator of Transcription 3 (STAT3) (AID 2282963); settings: HepG2, Attagene cis-factorial STAT3 reporter transcription; actives raise or lower the signal
Procedure, shortened: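 Readout: fluorescent reporter mRNA fragments resolved by capillary electrophoresis. Setup: HepG2 transfected with MRTUs reporting endogenous transcription-factor activity, dosed 24 h. Gain or loss of signal fitted bidirectionally against DMSO control.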

[14] = ATG_TCF_b_cat_CIS: Attagene CIS-FACTORIAL HepG2 Assay for human T-Cell-Factor with beta-catenin (TCF/b-cat) (AID 2282965); settings: HepG2 TCF/beta-catenin cis-reporter transcription, actives raise or lower the signal
Procedure, shortened: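 HepG2, transient MRTU transfection, cis-element-driven reporters (endogenous TFs). 24 h compound exposure. Readout: reporter mRNA by RT-PCR + 6-FAM primer extension, HpaI digest, capillary electrophoresis. Gain/loss fit vs DMSO baseline.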

[15] = ATG_TAL_CIS: Attagene CIS-FACTORIAL HepG2 Assay for human TAL Basal Promoter (AID 2282966); settings: HepG2 Attagene cis-factorial TAL promoter reporter; actives raise or lower the signal;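 also: background control endpoint measuring basal TAL promoter reporter mRNA not a specific factor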
Procedure, shortened: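 Human hepatoma HepG2 cells, transfected with promoter-regulated reporter units, were treated 24 h. Reporter transcript levels, measured through RT-PCR and capillary electrophoresis, were fitted for gain or loss relative to DMSO.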

[16] = ATG_TGFb_CIS: Attagene CIS-FACTORIAL HepG2 Assay for human Transforming Growth Factor (TGF) (AID 2282967); settings: HepG2 Attagene CIS TGFb reporter, mRNA transcription; actives raise or lower the signal
Procedure, shortened: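 After a 24-hour incubation with compound, transfected HepG2 cells were lysed for RNA; reporter cDNA was amplified, fluorescently end-labeled and separated by CE. DMSO served as baseline for bidirectional fits.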

[17] = molecular target: Estrogen receptor (Homo sapiens) (UniProt P03372); assay: ATG_ERa_TRANS: Attagene TRANS-FACTORIAL HepG2 Assay for human Estrogen Receptor alpha (ERa) (AID 2282970; active = hit-call score of the fitted dose curve at least 0.9, where 1 is the maximum); settings: HepG2 Attagene TRANS ERa GAL4 reporter, mRNA
Procedure, shortened: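 Signal derives from fluorescence of labelled reporter PCR fragments separated by capillary electrophoresis. HepG2 cells transiently carrying multiple GAL4-UAS reporter units were treated 24 hours, and induction above DMSO baseline was fitted as activity.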

[18] = ATG_TA_CIS: Attagene CIS-FACTORIAL HepG2 Assay for human TA Basal Promoter (AID 2282964); settings: HepG2 Attagene CIS-factorial TA basal promoter reporter; actives raise or lower the signal
Procedure, shortened: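 Transient MRTU transfection of HepG2 preceded 24 h compound exposure. Reporter mRNA levels were then read by RT-PCR with capillary electrophoresis, and this background-control endpoint was fitted bidirectionally to DMSO.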

[19] = molecular target: Nuclear receptor subfamily 1 group I member 3 (Homo sapiens) (UniProt Q14994); assay: ATG_CAR_TRANS: Attagene TRANS-FACTORIAL HepG2 Assay for human Constitutive Androstane Receptor (CAR) (AID 2282969; active = hit-call score of the fitted dose curve at least 0.9, where 1 is the maximum;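 also: activators raise reporter mRNA above DMSO so AC50 marks induction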); settings: HepG2 Attagene TRANS-FACTORIAL CAR reporter
Procedure, shortened: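 Transiently transfected HepG2, multiplex TRANS reporters (CAR-Gal4 chimera driving GAL4-UAS reporter). 24 h dosing. Readout: reporter transcript by RT-PCR + capillary electrophoresis, fluorescence intensity; positive direction vs DMSO.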

[20] = ATG_VDRE_CIS: Attagene CIS-FACTORIAL HepG2 Assay for human Vitamin D Receptor Element (VDRE) (AID 2282968); settings: HepG2 VDRE cis-reporter transcription, actives raise or lower the signal
Procedure, shortened: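 Transient MRTU transfection of HepG2, 24 h compound exposure. Readout: reporter transcripts via RT-PCR and capillary electrophoresis, fluorescence. Bidirectional fit vs DMSO.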

Measured: AC50

Heat shock factor protein 1 (Homo sapiens), sequence (Q00613 whole entry, looked up): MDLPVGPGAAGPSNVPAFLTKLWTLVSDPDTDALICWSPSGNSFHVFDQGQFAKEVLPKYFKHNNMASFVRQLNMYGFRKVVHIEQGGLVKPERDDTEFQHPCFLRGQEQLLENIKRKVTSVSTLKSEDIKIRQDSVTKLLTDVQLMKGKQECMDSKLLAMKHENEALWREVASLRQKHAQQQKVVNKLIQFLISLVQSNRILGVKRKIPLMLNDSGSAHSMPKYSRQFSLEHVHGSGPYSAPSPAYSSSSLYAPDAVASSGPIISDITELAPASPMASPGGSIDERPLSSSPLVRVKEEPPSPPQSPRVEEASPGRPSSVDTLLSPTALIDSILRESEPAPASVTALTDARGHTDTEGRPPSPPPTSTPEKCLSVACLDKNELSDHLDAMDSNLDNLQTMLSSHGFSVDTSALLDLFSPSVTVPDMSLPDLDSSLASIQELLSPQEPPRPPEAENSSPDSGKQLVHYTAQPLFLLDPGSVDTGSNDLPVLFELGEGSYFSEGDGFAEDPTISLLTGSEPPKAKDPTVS
Paired box protein Pax-6 (Homo sapiens), sequence (P26367 whole entry, looked up): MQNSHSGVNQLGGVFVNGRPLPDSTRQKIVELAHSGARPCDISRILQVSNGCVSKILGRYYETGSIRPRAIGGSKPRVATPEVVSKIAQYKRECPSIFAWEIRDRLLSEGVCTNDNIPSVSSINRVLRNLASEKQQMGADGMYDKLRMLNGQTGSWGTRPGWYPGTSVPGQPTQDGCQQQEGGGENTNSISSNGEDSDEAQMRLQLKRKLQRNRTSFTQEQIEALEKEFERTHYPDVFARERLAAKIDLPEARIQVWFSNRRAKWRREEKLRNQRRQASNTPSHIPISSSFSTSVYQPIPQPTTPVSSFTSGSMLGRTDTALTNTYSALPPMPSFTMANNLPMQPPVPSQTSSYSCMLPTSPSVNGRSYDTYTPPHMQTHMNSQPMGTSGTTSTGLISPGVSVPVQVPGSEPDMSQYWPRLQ
Estrogen receptor (Homo sapiens), sequence (P03372 whole entry, looked up, the tested form may be a part): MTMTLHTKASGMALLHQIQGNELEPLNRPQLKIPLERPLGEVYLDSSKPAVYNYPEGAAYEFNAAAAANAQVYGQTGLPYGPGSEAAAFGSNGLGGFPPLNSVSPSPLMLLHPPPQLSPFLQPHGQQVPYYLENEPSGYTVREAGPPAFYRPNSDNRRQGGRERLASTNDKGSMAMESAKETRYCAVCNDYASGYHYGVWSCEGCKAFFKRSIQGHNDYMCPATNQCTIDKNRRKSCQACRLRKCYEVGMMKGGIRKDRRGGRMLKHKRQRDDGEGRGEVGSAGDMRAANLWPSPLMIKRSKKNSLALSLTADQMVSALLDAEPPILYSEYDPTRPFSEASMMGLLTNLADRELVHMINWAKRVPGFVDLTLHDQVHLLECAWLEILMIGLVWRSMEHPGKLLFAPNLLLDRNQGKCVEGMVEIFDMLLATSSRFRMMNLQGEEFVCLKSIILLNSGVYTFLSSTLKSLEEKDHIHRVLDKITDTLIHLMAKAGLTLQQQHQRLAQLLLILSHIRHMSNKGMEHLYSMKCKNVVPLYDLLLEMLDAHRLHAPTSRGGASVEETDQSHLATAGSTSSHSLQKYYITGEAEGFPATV
Transcription factor Sp1 (Homo sapiens), sequence (P08047 whole entry, looked up, the tested form may be a part): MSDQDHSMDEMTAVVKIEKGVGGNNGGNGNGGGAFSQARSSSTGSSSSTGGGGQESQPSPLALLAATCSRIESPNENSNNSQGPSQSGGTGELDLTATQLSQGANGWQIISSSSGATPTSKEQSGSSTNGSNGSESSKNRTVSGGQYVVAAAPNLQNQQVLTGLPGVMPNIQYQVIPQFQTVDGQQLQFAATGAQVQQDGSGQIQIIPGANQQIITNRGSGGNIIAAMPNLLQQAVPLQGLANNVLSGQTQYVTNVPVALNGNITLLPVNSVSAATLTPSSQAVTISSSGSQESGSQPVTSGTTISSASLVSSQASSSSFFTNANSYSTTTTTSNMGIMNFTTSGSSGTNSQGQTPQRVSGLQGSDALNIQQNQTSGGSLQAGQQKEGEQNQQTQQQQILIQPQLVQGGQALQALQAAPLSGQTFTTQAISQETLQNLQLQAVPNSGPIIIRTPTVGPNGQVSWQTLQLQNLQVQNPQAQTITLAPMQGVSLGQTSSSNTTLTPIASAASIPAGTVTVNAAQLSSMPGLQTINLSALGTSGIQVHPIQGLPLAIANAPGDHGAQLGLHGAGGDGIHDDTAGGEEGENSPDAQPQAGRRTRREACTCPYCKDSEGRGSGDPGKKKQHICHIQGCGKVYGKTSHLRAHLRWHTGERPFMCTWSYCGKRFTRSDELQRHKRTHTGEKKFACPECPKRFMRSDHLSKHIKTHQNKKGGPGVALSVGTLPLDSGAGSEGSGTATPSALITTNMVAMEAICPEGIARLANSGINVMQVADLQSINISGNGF
Hypoxia-inducible factor 1-alpha (Homo sapiens), sequence (Q16665 whole entry, looked up): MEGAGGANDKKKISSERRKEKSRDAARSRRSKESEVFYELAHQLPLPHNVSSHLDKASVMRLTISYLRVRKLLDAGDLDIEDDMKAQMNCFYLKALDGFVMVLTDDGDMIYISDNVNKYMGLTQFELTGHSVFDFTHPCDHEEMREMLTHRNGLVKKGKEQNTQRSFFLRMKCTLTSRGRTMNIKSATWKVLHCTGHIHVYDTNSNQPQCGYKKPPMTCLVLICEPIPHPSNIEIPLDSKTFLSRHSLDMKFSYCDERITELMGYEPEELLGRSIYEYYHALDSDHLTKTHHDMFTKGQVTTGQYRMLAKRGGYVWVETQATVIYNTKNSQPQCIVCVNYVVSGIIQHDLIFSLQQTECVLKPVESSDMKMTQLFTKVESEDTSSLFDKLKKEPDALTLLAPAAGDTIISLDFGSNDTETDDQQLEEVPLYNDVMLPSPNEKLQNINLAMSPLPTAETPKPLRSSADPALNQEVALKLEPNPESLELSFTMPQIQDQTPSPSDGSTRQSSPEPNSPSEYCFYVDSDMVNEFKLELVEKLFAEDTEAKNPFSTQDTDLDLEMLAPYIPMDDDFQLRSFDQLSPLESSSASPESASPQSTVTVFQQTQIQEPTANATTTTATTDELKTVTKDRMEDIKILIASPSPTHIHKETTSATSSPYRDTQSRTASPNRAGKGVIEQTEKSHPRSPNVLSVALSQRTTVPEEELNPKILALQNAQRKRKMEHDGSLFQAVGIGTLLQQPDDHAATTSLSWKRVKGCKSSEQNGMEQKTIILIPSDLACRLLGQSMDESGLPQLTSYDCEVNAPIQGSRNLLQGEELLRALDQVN
Signal transducer and activator of transcription 3 (Homo sapiens), sequence (P40763 whole entry, looked up, the tested form may be a part): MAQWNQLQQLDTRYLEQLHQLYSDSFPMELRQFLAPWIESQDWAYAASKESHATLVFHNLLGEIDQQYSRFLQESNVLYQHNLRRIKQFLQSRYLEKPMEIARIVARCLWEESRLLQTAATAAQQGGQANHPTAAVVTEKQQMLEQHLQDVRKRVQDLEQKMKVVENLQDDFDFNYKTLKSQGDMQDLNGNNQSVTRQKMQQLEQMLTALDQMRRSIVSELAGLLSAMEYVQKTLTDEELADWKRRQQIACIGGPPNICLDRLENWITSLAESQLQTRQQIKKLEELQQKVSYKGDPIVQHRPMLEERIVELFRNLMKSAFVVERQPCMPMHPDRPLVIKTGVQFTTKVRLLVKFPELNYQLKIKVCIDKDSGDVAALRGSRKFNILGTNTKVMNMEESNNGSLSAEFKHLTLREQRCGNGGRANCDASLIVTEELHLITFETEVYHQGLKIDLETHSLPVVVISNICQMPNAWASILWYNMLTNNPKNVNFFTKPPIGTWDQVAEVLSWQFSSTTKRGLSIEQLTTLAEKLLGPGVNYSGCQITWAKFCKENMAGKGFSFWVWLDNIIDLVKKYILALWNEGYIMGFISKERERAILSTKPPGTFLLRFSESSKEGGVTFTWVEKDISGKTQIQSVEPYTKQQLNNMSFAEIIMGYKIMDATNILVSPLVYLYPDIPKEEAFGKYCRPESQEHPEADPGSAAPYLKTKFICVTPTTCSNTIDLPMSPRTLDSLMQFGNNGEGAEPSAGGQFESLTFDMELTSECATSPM
Hepatocyte nuclear factor 6 (Homo sapiens), sequence (Q9UBC0 whole entry, looked up, the tested form may be a part): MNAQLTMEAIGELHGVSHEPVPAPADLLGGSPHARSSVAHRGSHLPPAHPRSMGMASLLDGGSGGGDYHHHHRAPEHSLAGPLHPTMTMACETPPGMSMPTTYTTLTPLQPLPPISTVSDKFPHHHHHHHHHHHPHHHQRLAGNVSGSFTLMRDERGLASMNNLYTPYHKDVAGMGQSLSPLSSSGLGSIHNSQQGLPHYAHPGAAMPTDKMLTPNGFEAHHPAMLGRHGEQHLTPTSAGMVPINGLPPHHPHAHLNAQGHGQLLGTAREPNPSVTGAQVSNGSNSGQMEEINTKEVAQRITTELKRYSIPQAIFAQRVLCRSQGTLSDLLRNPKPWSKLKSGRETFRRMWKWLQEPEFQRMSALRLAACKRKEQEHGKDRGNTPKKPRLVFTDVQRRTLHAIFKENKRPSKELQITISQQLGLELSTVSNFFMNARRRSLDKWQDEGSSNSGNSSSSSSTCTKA
Nuclear receptor subfamily 1 group I member 3 (Homo sapiens), sequence (Q14994 whole entry, looked up, the tested form may be a part): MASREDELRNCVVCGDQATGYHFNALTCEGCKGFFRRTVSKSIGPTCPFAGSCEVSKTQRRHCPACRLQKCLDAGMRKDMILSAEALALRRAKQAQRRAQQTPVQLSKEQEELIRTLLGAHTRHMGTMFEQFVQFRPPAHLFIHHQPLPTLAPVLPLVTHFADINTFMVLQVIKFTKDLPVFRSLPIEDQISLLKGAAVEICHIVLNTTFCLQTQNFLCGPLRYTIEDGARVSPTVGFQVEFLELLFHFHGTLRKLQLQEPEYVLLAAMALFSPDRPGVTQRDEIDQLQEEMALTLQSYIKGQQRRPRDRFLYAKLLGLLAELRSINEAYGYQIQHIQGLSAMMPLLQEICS

Cc1cc(C(F)(C(F)(F)F)C(F)(F)F)ccc1NC(=O)c1cccc(I)c1C(=O)NC(C)(C)CS(C)(=O)=O
active: [7] 0.633 µM
not listed: [18] | [19] | [20]
inactive: all other assays above

C1CCC(C2CCCCC2)CC1
active: [17] 27.9 µM
not listed: [20]
inactive: all other assays above

O=C/C(Cl)=C(/Cl)C(=O)O
active: [2] 136 µM | [3] 151 µM | [4] 136 µM | [6] 132 µM | [7] 167 µM | [10] 83.9 µM | [12] 159 µM | [14] 31.9 µM | [16] 43.7 µM | [20] 74.3 µM | [17] 156 µM
inactive: [1] | [5] | [8] | [9] | [11] | [13] | [18] | [15]

NC(=O)c1ccc(N)nc1
not listed: [13] | [17]
inactive: all other assays above

Nc1c(Oc2ccccc2)cc(O)c2c1C(=O)c1ccccc1C2=O
active: [7] 4.42 µM | [17] 7.82 µM
not listed: [13] | [19] | [20]
inactive: all other assays above

CNC(=O)O/N=C/C(C)(C)S(C)(=O)=O
not listed: [8] | [17] | [18] | [19] | [20]
inactive: all other assays above

CC(C)=CC1C(C(=O)OCc2cccc(Oc3ccccc3)c2)C1(C)C (stereo not drawn)
active: [7] 3.43 µM
not listed: [6] | [8] | [17] | [19]
inactive: all other assays above

C1CN2CCN1CC2
active: [1] 50.5 µM
not listed: [8] | [17] | [19]
inactive: all other assays above
